Bioassay records as filed in PubChem.
CHX counter – affects cycloheximide protein synthesis inhibition readout, counter-screen. max response, %. AID 2314. actives 12% (n = 300,000). cell reporter, cycloheximide protein synthesis inhibition counterscreen; in the data active = max response mostly above about 13%, no sharp cut-off; inactive = mostly below about 14%; note: read at 38.3 µM for the half of the compounds with a filed dose; 0% is about no effect
Pf growth 96h – P. falciparum growth inhibition at 96 hour, primary screen for plastid delayed-death inhibitors; P. falciparum luciferase reporter growth, 96 h; Potency, µM (doses to about 28.7 µM), for the others: at the top dose activity change, negative = inhibition, usual class: inhibitors; actives 6.9% (n = 320,000); note: potency is the fitted concentration of half-maximal effect; % is set by controls: 0 for no effect and ±100 for the full control effect
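Compounds incubated with erythrocytes infected by luciferase-expressing P. falciparum (2% hematocrit, 0.05% parasitemia final) for 96 hours, 37 C in 5% CO2. Growth inhibition scored as decreased luciferase luminescence.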
Pf growth 48h – P. falciparum growth inhibition at 48 hours (one generation); P. falciparum luciferase growth in erythrocytes, 48 h; Potency, µM (top dose mostly 28.7 µM), inactives show top-dose activity change, negative = inhibition, usual class: inhibitors; actives 5.9% (n = 310,000); note: potency is the fitted concentration of half-maximal effect; % is set by controls: 0 for no effect and ±100 for the full control effect
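Luciferase-expressing parasites in RBCs, 2% Hct / 0.1% parasitemia final; RPMI 1640 + 0.5% Albumax; 37 C, 5% CO2, one generation; luminescence read-out, lower signal = inhibition.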
Shiga toxin inh – Shiga toxin inhibition. inhibition, % at 38.7 µM. actives 9.2% (n = 290,000). Vero cells, Shiga toxin protein synthesis inhibition reporter; in the data active = inhibition mostly above about 28%, no sharp cut-off; inactive = mostly below about 43%; note: 0% is about no effect
* = called active by the depositor. Hits are enriched below; roughly 21% of the tested compounds scored in any of these assays. Unless noted, calls come from the whole dose curve; as a rule, active = well fitted inhibition curve with a large enough effect; inconclusive = small, poorly fitted or top-dose-only effect, or another doubt; inactive = no such curve, though single readings can be large or run the other way.

Results for COc1ccc(-c2cc(C)no2)cc1S(=O)(=O)N(C)c1ccc(C)cc1 ?
CHX counter: 2; Pf growth 96h: inconclusive; Pf growth 48h: inconclusive; Shiga toxin inh: -3

How did NC(=O)c1cn(-c2ccccc2)nc1-c1cc2ccccc2oc1=O do in these assays?
CHX counter: -4; Pf growth 96h: -19%; Shiga toxin inh: -14

What do the screens show for `COc1cccc(/C=N/NC(=O)C(=O)N2CCCC2)c1O`?
CHX counter: 61*; Pf growth 96h: 30%; Pf growth 48h: inconclusive; Shiga toxin inh: active

How did COc1ccc(C)cc1-n1nnnc1SCC(=O)c1ccc2c(c1)OCCO2 do in these assays?
CHX counter: 9; Pf growth 96h: 18%; Pf growth 48h: 17%; Shiga toxin inh: 4

Results for Cc1nc2ccc(N)cc2c(=O)n1Cc1ccc(Cl)cc1 ?
CHX counter: 18; Pf growth 96h: 53%; Pf growth 48h: 14%; Shiga toxin inh: 25

What do the screens show for `Cc1cc(C)c(C#N)c(SCC(=O)C(C)(C)C)n1`?
CHX counter: 12; Pf growth 96h: -5%; Pf growth 48h: 9%; Shiga toxin inh: 13

What do the screens show for `CCOC(=O)c1csc(Nc2nc3ccc(F)cc3s2)n1`?
CHX counter: 20*; Pf growth 96h: -4%; Pf growth 48h: inconclusive; Shiga toxin inh: 23*

Results for COc1ccc(C(=O)c2oc3ccccc3c2N)cc1 ?
CHX counter: 93*; Pf growth 48h: 75%; Shiga toxin inh: active

How did CCc1nnc(NC(=O)CSc2nc3cc(OC)c(OC)cc3cc2C)s1 do in these assays?
CHX counter: -5; Pf growth 96h: inconclusive; Pf growth 48h: inconclusive; Shiga toxin inh: -10

How did COc1ccccc1C(=O)NCCC(=O)Nc1ccc(OC(F)(F)F)cc1 do in these assays?
CHX counter: -2; Pf growth 96h: -11%; Pf growth 48h: inconclusive; Shiga toxin inh: -12

Results for CCOC(=O)c1ccc(Nc2ncnc3ccc(C)cc23)cc1 ?
CHX counter: 6; Pf growth 96h: -6%; Pf growth 48h: inconclusive; Shiga toxin inh: 10

Results for COc1ccccc1C1C=C(c2ccc(C)cc2)Nc2nnnn21 (stereo not drawn) ?
CHX counter: 16; Pf growth 96h: inconclusive; Pf growth 48h: -17%; Shiga toxin inh: 54

How did CCOC(=O)C1=C(COc2ccccc2)NC(=O)NC1c1ccc(Br)cc1 (stereo not drawn) do in these assays?
CHX counter: -2; Pf growth 96h: 3.3µM*; Pf growth 48h: inconclusive; Shiga toxin inh: -9

What do the screens show for `Cc1[nH]n(-c2cccc(Cl)c2)c(=O)c1C=NCC(C)C`?
CHX counter: 43*; Pf growth 96h: 184%; Pf growth 48h: 250%; Shiga toxin inh: 96*

Results for Cc1cc(NC(=O)/C=C/c2cccc(Cl)c2)n(-c2nc3ccccc3[nH]2)n1 ?
CHX counter: 66*; Pf growth 96h: inconclusive; Pf growth 48h: inconclusive; Shiga toxin inh: active

Results for CCCCOc1ccc(C(=O)N/C(=C/C=C/c2ccccc2)C(=O)NC)cc1 ?
CHX counter: 10*; Pf growth 96h: 180%; Pf growth 48h: 37%; Shiga toxin inh: 27

How did O=[N+]([O-])c1cccc(S(=O)(=O)N/N=C\c2ccc3c(c2)OCO3)c1 do in these assays?
CHX counter: 43*; Pf growth 96h: 16%; Pf growth 48h: -7%; Shiga toxin inh: 75*

What do the screens show for `Cc1oc2c(cc(NS(=O)(=O)c3cccs3)c3ccccc32)c1C(=O)OC(C)C`?
CHX counter: 12; Pf growth 96h: 9.3µM*; Pf growth 48h: inconclusive; Shiga toxin inh: 26

Results for CC(=O)Nc1ccc(NC(=O)COc2cccc3c2OC(C)(C)C3)cc1 ?
CHX counter: 8; Pf growth 96h: -2%; Pf growth 48h: 14%; Shiga toxin inh: -12

How did CNC(=S)NNC(=O)c1sccc1OCc1cccc(C(F)(F)F)c1 do in these assays?
CHX counter: 4; Pf growth 96h: 13µM*; Pf growth 48h: inconclusive; Shiga toxin inh: 26

Results for CCCCn1c(N)c(N(CC(C)C)C(=O)CSCc2c(C)noc2C)c(=O)[nH]c1=O ?
Pf growth 96h: inconclusive; Pf growth 48h: -14%

How did c1ccc(-c2noc(-c3ccno3)n2)nc1 do in these assays?
CHX counter: 31*; Pf growth 96h: 13%; Pf growth 48h: 34%; Shiga toxin inh: 48*

Results for O=C1C[C@@H](c2ccccc2Cl)N1S(=O)(=O)c1ccccc1[N+](=O)[O-] ?
CHX counter: -11; Shiga toxin inh: 2

Results for CCOC(=O)c1cnc2c(C)cc(Cl)cc2c1N1CCN(C)CC1 ?
CHX counter: -4; Pf growth 96h: inconclusive; Shiga toxin inh: -13

What do the screens show for `O=C1CSC(c2cccc(F)c2)N1c1c(F)cccc1F` (stereo not drawn)?
CHX counter: 2; Pf growth 96h: 3%; Pf growth 48h: -18%; Shiga toxin inh: -6

Results for O=S(=O)(c1ccc(NC(=S)NCCC(c2ccccc2)c2ccccc2)cc1)N1CCOCC1 ?
CHX counter: 9; Pf growth 96h: 8.3µM*; Pf growth 48h: inconclusive; Shiga toxin inh: 9

How did COc1ccc(OC)c(Cc2nnc(CCC(=O)N3CCCCC3)o2)c1 do in these assays?
CHX counter: 22*; Pf growth 96h: inconclusive; Pf growth 48h: 11%; Shiga toxin inh: 73*

Results for CC1(C)CC(=O)C(CC(=O)NC2CCCc3ccccc32)C(=O)C1 (stereo not drawn) ?
CHX counter: -2; Pf growth 96h: 13%; Pf growth 48h: -3%; Shiga toxin inh: 16

Results for O=C(NC1CCC(=O)N(CCOc2ccccc2)CC1)OCc1ccccc1 (stereo not drawn) ?
CHX counter: -2; Pf growth 96h: inconclusive; Pf growth 48h: 31%; Shiga toxin inh: -8

Results for CN(C)c1ccc(N2CN=C3SCC(=O)N3C2)cc1 ?
CHX counter: 86*; Pf growth 96h: inconclusive; Pf growth 48h: 1.5µM*; Shiga toxin inh: 98*

What do the screens show for `CC(C)c1ccc(N=C(N)N=C(N)N)cc1`?
CHX counter: -1; Pf growth 96h: inconclusive; Pf growth 48h: -19%; Shiga toxin inh: -6

Results for N#C/C(=C\c1c[nH]c2ccccc12)C(=O)NC1CC1 ?
CHX counter: 56*; Pf growth 96h: 12%; Pf growth 48h: 166%; Shiga toxin inh: 36*

How did CCc1ccc2[nH]cc(C(=O)OCCOC)c(=O)c2c1 do in these assays?
CHX counter: -1; Pf growth 96h: 10µM*; Pf growth 48h: 1.5µM*; Shiga toxin inh: -15

What do the screens show for `O=C(O)c1cc(-c2ccc(/C=N/N3C(=O)C4C5C=CC(C6CC56)C4C3=O)o2)ccc1Cl` (stereo not drawn)?
CHX counter: -2; Pf growth 96h: 6%; Pf growth 48h: 7%; Shiga toxin inh: 8

How did Cc1ccccc1N/N=C1\CCCNC1=O do in these assays?
CHX counter: 8; Pf growth 96h: 43%; Pf growth 48h: inconclusive; Shiga toxin inh: 13

What do the screens show for `CC1(C)C=C(c2ccc(C(=O)O)s2)CC(C)(C)N1`?
CHX counter: -4; Pf growth 96h: 74%; Pf growth 48h: -2%; Shiga toxin inh: 6

Results for COc1cccc(-c2cc(C(=O)N/N=C/c3ccco3)c3ccccc3n2)c1 ?
CHX counter: 26*; Pf growth 96h: inconclusive; Pf growth 48h: inconclusive; Shiga toxin inh: 67*

Results for CN(CC1CCCN(CCc2cccc(C(F)(F)F)c2)C1)C(=O)c1cc2ccccc2o1 (stereo not drawn) ?
CHX counter: 0; Pf growth 96h: 31%; Pf growth 48h: 10µM*; Shiga toxin inh: -3
